Laboratory results from PubChem BioAssay (Tox21).
Inconclusive results are not listed. Calls of active or inactive are those of the source. Unless noted, calls follow the shape of the dose curve; as a rule, active = well fitted curve in the direction sought with a large enough effect in the repeat runs; inconclusive = weak or mixed curves; inactive = no such curve, though single readings can be large; an effect the other way counts as inactive or inconclusive.

Assays:
[1] = target: Thyrotropin receptor (Homo sapiens) (UniProt P16473); test: qHTS assay to identify small molecule agonists of the thyroid stimulating hormone receptor (TSHR) signaling pathway (AID 1224843; calls by dose curve; also: nearly all actives have a fitted effect of over 45% in size)
Sequence of Thyrotropin receptor (Homo sapiens) (P16473 whole entry, looked up): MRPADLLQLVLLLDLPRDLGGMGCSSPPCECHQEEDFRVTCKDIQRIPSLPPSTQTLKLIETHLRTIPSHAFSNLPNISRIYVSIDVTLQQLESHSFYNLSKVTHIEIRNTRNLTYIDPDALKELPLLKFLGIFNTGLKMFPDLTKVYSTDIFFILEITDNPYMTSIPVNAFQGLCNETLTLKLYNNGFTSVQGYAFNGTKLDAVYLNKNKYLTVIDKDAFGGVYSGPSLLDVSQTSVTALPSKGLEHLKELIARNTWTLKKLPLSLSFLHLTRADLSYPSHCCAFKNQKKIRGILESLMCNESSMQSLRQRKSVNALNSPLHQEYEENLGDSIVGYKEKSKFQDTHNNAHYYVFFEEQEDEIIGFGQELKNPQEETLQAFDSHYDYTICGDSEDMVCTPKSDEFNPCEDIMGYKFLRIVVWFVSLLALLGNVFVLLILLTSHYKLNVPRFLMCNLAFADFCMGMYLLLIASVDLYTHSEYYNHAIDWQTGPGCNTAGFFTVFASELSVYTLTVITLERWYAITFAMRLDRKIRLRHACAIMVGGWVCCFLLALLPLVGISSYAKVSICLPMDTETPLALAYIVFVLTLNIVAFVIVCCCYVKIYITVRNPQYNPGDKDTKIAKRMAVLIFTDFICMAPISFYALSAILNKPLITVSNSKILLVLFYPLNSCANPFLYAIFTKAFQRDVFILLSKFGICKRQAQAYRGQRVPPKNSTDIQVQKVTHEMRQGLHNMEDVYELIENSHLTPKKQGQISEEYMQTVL
Outline: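 Agonist-mode screen: TSHR HEK293 cells received test chemicals for half an hour at room temperature, then HTRF cAMP detection reagents for one hour prior to fluorescence measurement. Each chemical ran as a 15-concentration series, triplicated.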

[2] = qHTS assay to identify small molecule agonists of the hypoxia (HIF-1) signaling pathway - cell viability counter screen (AID 1224844; calls by dose curve; also: nearly all actives have a fitted effect of over 50% in size)
Outline: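 Same wells as the HIF-1 reporter screen; ME-180 cells carrying HRE-bla, 17 hr treatment at 37C; CellTiter-Glo luminescence read after 30 min at room temperature.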

[3] = qHTS assay to identify small molecule agonists of H2AX (AID 1224845; active = well fitted activation curve with a large enough effect in the signal ratio in the repeat runs, not every such curve was filed as active; the % refers to the signal ratio)
Outline: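 Wild-type CHO-K1 cells, plated overnight, exposed 3hr at 37C to 15 concentrations (0.76% DMSO final). Lysed, then HTRF anti-pH2AX (S139) cryptate and anti-H2AX-d2 antibodies, 24 hr room temperature; 665/620 nm emission read.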

[4] = qHTS assay to identify small molecule agonists of the hypoxia (HIF-1) signaling pathway (AID 1224846; active = well fitted activation curve with a large enough effect in the signal ratio in the repeat runs, not every such curve was filed as active; the % refers to the signal ratio)
Outline: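 In ME-180 cells bearing an HRE-bla construct, 17 h treatment with DMSO-dissolved compounds at 37C was followed by CCF4-AM loading to quantify reporter induction.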

[5] = qHTS assay to identify small molecule agonists of H2AX - cell viability counter screen (AID 1224847; calls by dose curve; also: top concentration of the series differs between compounds; nearly all actives have a fitted effect of over 30% in size)
Outline: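 CHO-K1 cells plated overnight at 37C, then exposed 3 h at 37C to compounds at 15 concentrations (0.76% DMSO final). Viability by CellTiter-Glo luminescence after 30 min at room temperature.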

[6] = qHTS assay to identify small molecule antagonists of the estrogen related receptor (ERR) signaling pathway from Tox21 library (AID 1224848); also: nearly all actives have a fitted effect of over 50% in size
Outline: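 Quantitative high-throughput format: ERR reporter cells (2,000/well) pre-incubated 6 h, treated 18 h at 37 C with compounds in DMSO alongside positive and negative controls, then read by ONE-Glo luminescence.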

[7] = qHTS assay to identify small molecule agonists of the estrogen related receptor (ERR) signaling pathway from Tox21 library (AID 1224849; calls by dose curve; also: nearly all actives have a fitted effect of over 15% in size); conditions: ERR reporter cell line, ONE-Glo luciferase, 18 h; at 92.4 µM (top of the series) unless noted
Outline: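 Reporter cells (ERR, NTP source) treated with Tox21 10K compounds 18 h, 37 C. Readout: ONE-Glo luminescence, 30 min RT.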

[8] = qHTS RealTime-Glo MT Cell Viability Assay in HepG2 cells - 24 hour (AID 1224867); also: nearly all actives have a fitted effect of over 50% in size
Outline: (§1)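 HepG2 cells (600/well) were dispensed with RealTime-Glo reagents, incubated 5 h at 37 °C, then treated with compounds in DMSO for up to 40 h. Nonlytic NanoLuc luminescence reflecting viable cells was read at each stated time point.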

[9] = A CellTox Green Cytotoxicity Assay to monitor cytotoxicity in HEK293 cells - 0 hour (AID 1224869); also: nearly all actives have a fitted effect of over 50% in size
Outline: (§2)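 Homogeneous no-lysis format: HEK293 cell suspension mixed with CellTox Green reagent, seeded, incubated 5 h at 37 C/5% CO2, then dosed by pintool with compound in DMSO.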

[10] = qHTS RealTime-Glo MT Cell Viability Assay in HepG2 cells - 40 hour (AID 1224870); also: nearly all actives have a fitted effect of over 50% in size
Outline: (§3)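 HepG2 cells (600/well) mixed with RealTime-Glo MT reagent, settled 5 h at 37 C/5% CO2 before compound addition. Nonlytic NanoLuc luminescence from viable-cell prosubstrate reduction read repeatedly during 40 h treatment at 37 C.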

[11] = A CellTox Green Cytotoxicity Assay to monitor cytotoxicity in HEK293 cells - 40 hour (AID 1224871); also: nearly all actives have a fitted effect of over 45% in size
Outline: as §2

[12] = qHTS RealTime-Glo MT Cell Viability Assay in HepG2 cells - 8 hour (AID 1224873); also: nearly all actives have a fitted effect of over 55% in size
Outline: as §3

[13] = A CellTox Green Cytotoxicity Assay to monitor cytotoxicity in HEK293 cells - 24 hour (AID 1224875); also: nearly all actives have a fitted effect of over 45% in size
Outline: as §2

[14] = A CellTox Green Cytotoxicity Assay to monitor cytotoxicity in HepG2 cells - 16 hour (AID 1224876); also: nearly all actives have a fitted effect of over 45% in size
Outline: (§4)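 Fluorescent DNA-binding dye, 600 HepG2 cells/well, 5 h preincubation then compound in DMSO; same plates read at 0–40 h, 37 C.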

[15] = A CellTox Green Cytotoxicity Assay to monitor cytotoxicity in HepG2 cells - 24 hour (AID 1224878); also: nearly all actives have a fitted effect of over 45% in size
Outline: as §4

[16] = A CellTox Green Cytotoxicity Assay to monitor cytotoxicity in HepG2 cells - 40 hour (AID 1224879); also: nearly all actives have a fitted effect of over 40% in size
Outline: as §4

[17] = qHTS RealTime-Glo MT Cell Viability Assay in HEK293 cells - 32 hour (AID 1224868)
Outline: (§5)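 HEK293 cells seeded with NanoLuc/prosubstrate reagent, rested 5 h at 37 C, then dosed and kept at 37 C up to 40 h. Nonlytic real-time luminescence from viable cells read at 0, 8, 16, 24, 32 and 40 h.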

[18] = qHTS RealTime-Glo MT Cell Viability Assay in HEK293 cells - 16 hour (AID 1224872)
Outline: as §5

[19] = qHTS RealTime-Glo MT Cell Viability Assay in HEK293 cells - 40 hour (AID 1224874); conditions: RealTime-Glo luminescence; max response: stronger effect = lower value; also: nearly all actives have a fitted effect of over 50% in size
Outline: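 Measured as luminescence from the same continuously cultured HEK293 wells at successive time points (0, 8, 16, 24, 32, 40 h) after compound addition. Reagent present from seeding; dosing at 5 h; incubation 37 C.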

[20] = qHTS RealTime-Glo MT Cell Viability Assay in HepG2 cells - 32 hour (AID 1224877); also: nearly all actives have a fitted effect of over 55% in size
Outline: as §1
% is scaled to controls: 0 for no effect and ±100 for the full control effect.

CCCCCCCC/C=C\CCCCCCCC(=O)OCCCC
inactive: activation [1] 1.53% [at 19 µM] | activity change, negative = cytotoxicity [2] -10.5% [at 15.8 µM] | activation (H2AX phosphorylation) [3] 4.47% [at 31.6 µM] | activation [4] -1.44% [at 15.8 µM] | activity change, negative = cytotoxicity [5] -0.831% [at 31.6 µM] | activity, negative = inhibition [6] 0.129% [at 19 µM] | activity change, positive = activation [7] 0.0665% [at 19 µM] | activity change, negative = cytotoxicity [8] 2.67% [at 15.8 µM] | cytotoxicity [9] -14.5% [at 15.8 µM] | activity change, negative = cytotoxic [10] 12.2% [at 15.8 µM] | cytotoxicity increase [11] -33.9% [at 15.8 µM] | viability change, negative = cytotoxic [12] -0.413% [at 15.8 µM] | activity change [13] -32.5% [at 15.8 µM] | cytotoxicity increase [14] -7.79% [at 15.8 µM] | cytotoxicity [15] -11.8% [at 15.8 µM] | cytotoxicity increase [16] -13.9% [at 15.8 µM]

CC(C)c1ccc2cc(C(C)C)ccc2c1
inactive: Potency [1] | outcome [2] | outcome [3] | outcome [4] | Potency [5] | outcome [8] | Potency [17] | outcome [9] | outcome [10] | Potency [11] | Potency [18] | outcome [12] | max response [19] 11.1% | outcome [13] | outcome [14] | outcome [20] | outcome [15] | Potency [16]

BrCCCCCBr
inactive: Potency [1] | outcome [2] | outcome [3] | outcome [4] | Potency [5] | Potency [6] | activity change, positive = activation [7] 6.39% | outcome [8] | Potency [17] | outcome [9] | outcome [10] | Potency [11] | Potency [18] | outcome [12] | max response [19] 19.9% | outcome [13] | outcome [14] | outcome [20] | Potency [16]

CC(=O)NCCCCCC(=O)O
inactive: Potency [1] | outcome [2] | outcome [3] | outcome [4] | Potency [5] | outcome [8] | Potency [17] | outcome [9] | outcome [10] | Potency [11] | Potency [18] | outcome [12] | max response [19] 5.61% | outcome [13] | outcome [14] | outcome [20] | outcome [15] | Potency [16]

O=S(=O)(O)CCN1CCN(CCO)CC1
inactive: Potency [1] | outcome [2] | outcome [3] | outcome [4] | Potency [5] | Potency [6] | activity change, positive = activation [7] 9.7% | Potency [17] | outcome [9] | outcome [10] | Potency [11] | Potency [18] | outcome [12] | max response [19] -3.48% | outcome [13] | outcome [14] | outcome [20] | outcome [15] | Potency [16]

Nc1ccc([N+](=O)[O-])c(N)c1
inactive: Potency [1] | outcome [2] | outcome [3] | outcome [4] | Potency [5] | Potency [6] | activity change, positive = activation [7] 5.15% | outcome [8] | Potency [17] | outcome [9] | outcome [10] | Potency [11] | Potency [18] | outcome [12] | max response [19] -10.3% | outcome [13] | outcome [14] | outcome [20] | outcome [15] | Potency [16]
